Results taken from the supplement of paper PMC4166925.
± gives the standard deviation of the averaged measurements. Whole data set: some 33,000 sequences, median “E-score (dimensionless, -0.5 to 0.5)” near -0.046, cut for the highest 2% near 0.36. The entries come from a sample that favours the highest values as a whole.

Test system: T1, SpTbr T-box DNA-binding domain (GST fusion)
T1 sequence: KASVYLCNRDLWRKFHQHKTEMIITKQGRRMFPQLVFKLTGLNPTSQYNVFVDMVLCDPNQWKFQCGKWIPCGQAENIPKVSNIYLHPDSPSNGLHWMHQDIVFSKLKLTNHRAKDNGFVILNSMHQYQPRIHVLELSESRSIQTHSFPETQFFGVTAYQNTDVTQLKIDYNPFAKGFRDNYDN
Assay: PBM E-score of 8-mer (E-score (dimensionless, -0.5 to 0.5)); Tbr is Tbrain of the sea star Patiria miniata (Pm) or the sea urchin Strongylocentrotus purpuratus (Sp); higher = stronger binding preference
Conditions: the construct has about 5 more residues each side
Description: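 Universal protein-binding microarray (Agilent AMADID 016060, 60-bp probes with a 35-bp variable region) incubated with 200 nM GST-fused Strongylocentrotus purpuratus Tbr T-box DNA-binding domain (residues 362-554) in PBS pH 7.5. Scored for every ungapped 8-mer (given with its reverse complement) as E-score (range -0.5 to 0.5; >0.45 counts as bound) and Z-score of median probe intensity. Two replicate arrays (datasets 1 and 2).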
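Also: protein at 200 nM in PBS on universal double-stranded arrays.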

| Sequence | PBM E-score of 8-mer |
| --- | --- |
| GCAGTGCC | -0.102 ± 0.027 |
| AACAGGTC | 0.107 ± 0.0057 |
| AAGAGGTG | 0.407 ± 0.0088 |
| GTCACAAC | 0.293 ± 0.0073 |
| AGTAGAAT | -0.219 ± 0.017 |
| CCTAGCAC | 0.257 ± 0.016 |
| GGTCTCAA | -0.0536 ± 0.098 |
| AGGCAGAT | -0.0669 ± 0.075 |
| CCACCATC | 0.0489 ± 0.024 |
| CGCGAACG | 0.422 ± 0.013 |
| AACAGAGT | -0.0053 ± 0.1 |
| GCGCGACA | 0.3438 ± 0.0009 |
| AACAAGTG | 0.298 ± 0.035 |
| GGCACCCC | 0.22 ± 0.003 |
| CAGTTCTC | 0.143 ± 0.053 |
| GCCGCGAA | 0.343 ± 0.0045 |
| AGGCGTTG | 0.355 ± 0.0053 |
| AACTCTGA | -0.0644 ± 8.5e-05 |
| CTCTCACC | 0.38 ± 0.021 |
| GCAGGTAA | -0.0374 ± 0.063 |
| ACTTTTCT | 0.00466 ± 0.018 |
| CAAGGTTC | 0.047 ± 0.016 |
| CTGTGAGA | 0.292 ± 0.0058 |
| AAGGTTTG | -0.161 ± 0.046 |
| CTTACACC | 0.392 ± 0.025 |

| Sequence | PBM E-score of 8-mer |
| --- | --- |
| CTGGCACA | 0.1856 ± 0.00035 |
| GATGACCC | 0.12 ± 0.0038 |
| ACTGTTAT | 0.152 ± 0.032 |
| CAGGGATC | -0.17 ± 0.046 |
| ACCTGTAC | -0.148 ± 0.024 |
| GTCACAGA | 0.0552 ± 0.0087 |
| CGAGTATC | -0.139 ± 0.032 |
| ATCCTGTG | 0.00404 ± 0.015 |
| CATAAGTC | -0.18 ± 0.0024 |
| CACCTGAC | 0.374 ± 0.0049 |
| GGTCGATA | 0.0927 ± 0.012 |
| TCATTGGA | -0.0638 ± 0.031 |
| CCGGTGAG | 0.089 ± 0.024 |
| CACCTCGA | 0.44517 ± 8.5e-05 |
| ATGGGGGG | -0.172 ± 0.0088 |
| AGCACCCT | 0.202 ± 0.025 |
| AGTGACAC | 0.435 ± 0.0092 |
| AAAGTGAA | -0.017 ± 0.029 |
| ATAGGTGA | 0.284 ± 0.032 |
| CCCCTTCG | -0.137 ± 0.046 |
| CTAGGTTA | -0.16 ± 0.08 |
| ACCGTTCA | 0.027 ± 0.023 |
| CTTTCTAA | -0.187 ± 0.023 |
| AGCGCGAG | 0.306 ± 0.017 |
| GGTACTCA | -0.0116 ± 0.057 |

| Sequence | PBM E-score of 8-mer |
| --- | --- |
| AAGTTAAA | 0.0719 ± 0.053 |
| GCTTAGGA | -0.107 ± 0.059 |
| CACCTATA | 0.392 ± 0.015 |
| GAGGATGC | -0.0317 ± 0.049 |
| CCGTTCAC | 0.367 ± 0.029 |
| CGATGGAG | -0.131 ± 0.032 |
| AACGCCTT | 0.367 ± 0.041 |
| AGTCAAAA | -0.181 ± 0.0086 |
| ACAGCCCT | -0.109 ± 0.054 |
| CGTAGGAA | -0.00351 ± 0.079 |
| ACACACGA | -0.00198 ± 0.078 |
| CGTCGAGA | -0.0352 ± 0.014 |
| GGGGGTTA | -0.156 ± 0.038 |
| ATTCTCAC | 0.415 ± 0.015 |
| CCACCTGG | 0.186 ± 0.029 |
| ACTCGATG | -0.0556 ± 0.081 |
| TCGCGCCA | 0.384 ± 0.009 |
| CCGACCCG | -0.073 ± 0.13 |
| CGCGAAGA | 0.371 ± 0.01 |
| GCGACACC | 0.432 ± 0.021 |
| GGCGACAA | 0.3676 ± 0.0007 |
| GTTTACGA | 0.0241 ± 0.021 |
| AGCTGTCC | 0.00624 ± 0.016 |
| CTTTCAGC | -0.162 ± 0.032 |
| CGACACCG | 0.257 ± 0.037 |

| Sequence | PBM E-score of 8-mer |
| --- | --- |
| AGTGTCAC | 0.43943 ± 0.00026 |
| CCTAACAG | 0.0988 ± 0.11 |
| ACGTGACA | 0.3127 ± 0.0018 |
| TGTGTTAA | 0.407 ± 0.011 |
| CAAAAAGC | 0.0694 ± 0.065 |
| CTGCCAAA | 0.0249 ± 0.15 |
| GTGCGAAA | 0.4765 ± 0.0018 |
| CACACGTG | 0.383 ± 0.0078 |
| GCTTTGCA | 0.0233 ± 0.069 |
| AACACCTG | 0.463 ± 0.0057 |
| AATTCGCG | 0.279 ± 0.02 |
| GCGTGAAC | 0.456 ± 0.0075 |
| GCCGGTCC | -0.235 ± 0.075 |
| ACTAACAC | 0.402 ± 0.0071 |
| CGGTGACG | 0.233 ± 0.02 |
| ATTCACAC | 0.4807 ± 0.0029 |
| AACCTCGA | -0.0446 ± 0.051 |
| GGGTGCGA | 0.4746 ± 0.00052 |
| CTCTCAGA | -0.187 ± 0.0034 |
| CAGTGAGA | 0.157 ± 0.062 |
| ACTCGCAT | -0.00696 ± 0.059 |
| AGGCGACG | 0.301 ± 0.066 |
| AGCGTCAC | 0.3328 ± 0.0021 |
| ATTTCGCG | 0.389 ± 0.016 |
| GGTGCCAA | 0.447 ± 0.0064 |

| Sequence | PBM E-score of 8-mer |
| --- | --- |
| TAAGGTGA | 0.331 ± 0.021 |
| AACCTCTG | -0.137 ± 0.075 |
| AAGGAGGG | -0.0491 ± 0.018 |
| CCTGCGAA | 0.367 ± 0.0099 |
| AGGTAAAA | -0.0157 ± 0.037 |
| ACACTTCC | 0.417 ± 0.016 |
| ACAGTCCG | 0.00019 ± 0.0047 |
| ATACGCAC | 0.153 ± 0.063 |
| CCCTTAGG | 0.00499 ± 0.015 |
| ACTGGGCT | -0.25 ± 0.058 |
| AGACACAT | 0.229 ± 0.0028 |
| CATTCGTA | -0.0369 ± 0.038 |
| ACTGCGAG | 0.17 ± 0.033 |
| AAGGTGCC | 0.364 ± 0.0073 |
| AAGTGCTG | 0.246 ± 0.04 |
| GGGTGAGA | 0.424 ± 0.0073 |
| GCCGTGAC | 0.199 ± 0.011 |
| GCGTGACA | 0.345 ± 0.023 |
| TATATGCA | -0.113 ± 0.014 |
| AAGAATTC | -0.22 ± 0.027 |
| CCAGGTGC | 0.3516 ± 0.00069 |
| GATTGTCA | 0.248 ± 0.0068 |
| ACTGTTAG | 0.195 ± 0.048 |
| CTACGCAC | 0.0937 ± 0.02 |
| CCTTGCGA | 0.183 ± 0.056 |

| Sequence | PBM E-score of 8-mer |
| --- | --- |
| GAACTTGA | -0.0691 ± 0.0032 |
| TAAATGTA | -0.0999 ± 0.021 |
| CGTGCGCA | 0.155 ± 0.0026 |
| GAGTGTAA | 0.235 ± 0.04 |
| CCGCAAGG | -0.0599 ± 0.044 |
| CGCTACAA | 0.107 ± 0.069 |
| ATGGGCAG | -0.0503 ± 0.058 |
| CGCGCGAA | 0.408 ± 0.013 |
| ATCAATCC | -0.172 ± 0.082 |
| AGACTGCG | 0.0627 ± 0.0045 |
| TACTCACA | 0.371 ± 0.0028 |
| ATCTAGAA | -0.151 ± 0.049 |
| AGTTGTTG | 0.245 ± 0.024 |
| CTGCGAAA | 0.342 ± 0.036 |
| ATCACTTA | 0.0863 ± 0.053 |
| TCTGCGAA | 0.202 ± 0.04 |
| AGTGTCGG | 0.36 ± 0.015 |
| ATCGCCTC | 0.169 ± 0.061 |
| ATCTTCAC | 0.267 ± 0.02 |
| AAGTTTAT | -0.141 ± 0.074 |
| CACCTTCA | 0.412 ± 0.0047 |
| ATGTGAGG | 0.28 ± 0.041 |
| GTGGCCAC | 0.225 ± 0.026 |
| ACTCTTTG | 0.221 ± 0.066 |
| ATCACCTA | 0.321 ± 0.065 |

| Sequence | PBM E-score of 8-mer |
| --- | --- |
| TGGTGCAA | 0.214 ± 0.0077 |
| CTGTGTTA | 0.195 ± 0.079 |
| AGGTGACC | 0.151 ± 0.0043 |
| CAGCTTGG | -0.00698 ± 0.044 |
| AATCTCAG | -0.0558 ± 0.035 |
| TAAGCGAA | -0.0797 ± 0.053 |
| CTCAACAC | 0.269 ± 0.022 |
| GGCGCTAA | 0.4 ± 0.035 |
| TCAATCGA | -0.0374 ± 0.037 |
| CACCTACC | 0.394 ± 0.01 |
| CCACCTTC | 0.2634 ± 0.0018 |
| TAGACCCA | -0.101 ± 0.067 |
| GAATCAGA | -0.0679 ± 0.055 |
| CCCATCGA | -0.2033 ± 0.0016 |
| AACTCACA | 0.2436 ± 0.00066 |
| ATTGCGAC | -0.0335 ± 0.048 |
| GAATCAGC | -0.196 ± 0.017 |
| CGGTCAGC | -0.186 ± 0.18 |
| CCACCACA | 0.131 ± 0.073 |
| CGAGGTAC | -0.11 ± 0.026 |
| CGGACAAA | -0.0576 ± 0.039 |
| TAAGAACA | -0.0304 ± 0.082 |
| AGGAGGGG | 0.0237 ± 0.0028 |
